Entries with a potency or affinity are not part of this list.
biological target: Beta-adrenergic receptor kinase 1 (Homo sapiens) (UniProt P25098); assay: aptamer displacement from bead-bound GRK2 – biochemical, cherry pick 1, bead flow cytometry, dose response (AID 504500); conditions: bead-bound biotinylated GRK2, FAM-aptamer displacement; series mostly up to 33 µM; inhibition of aptamer binding: at the top concentration
Sequence (P25098 whole entry, looked up): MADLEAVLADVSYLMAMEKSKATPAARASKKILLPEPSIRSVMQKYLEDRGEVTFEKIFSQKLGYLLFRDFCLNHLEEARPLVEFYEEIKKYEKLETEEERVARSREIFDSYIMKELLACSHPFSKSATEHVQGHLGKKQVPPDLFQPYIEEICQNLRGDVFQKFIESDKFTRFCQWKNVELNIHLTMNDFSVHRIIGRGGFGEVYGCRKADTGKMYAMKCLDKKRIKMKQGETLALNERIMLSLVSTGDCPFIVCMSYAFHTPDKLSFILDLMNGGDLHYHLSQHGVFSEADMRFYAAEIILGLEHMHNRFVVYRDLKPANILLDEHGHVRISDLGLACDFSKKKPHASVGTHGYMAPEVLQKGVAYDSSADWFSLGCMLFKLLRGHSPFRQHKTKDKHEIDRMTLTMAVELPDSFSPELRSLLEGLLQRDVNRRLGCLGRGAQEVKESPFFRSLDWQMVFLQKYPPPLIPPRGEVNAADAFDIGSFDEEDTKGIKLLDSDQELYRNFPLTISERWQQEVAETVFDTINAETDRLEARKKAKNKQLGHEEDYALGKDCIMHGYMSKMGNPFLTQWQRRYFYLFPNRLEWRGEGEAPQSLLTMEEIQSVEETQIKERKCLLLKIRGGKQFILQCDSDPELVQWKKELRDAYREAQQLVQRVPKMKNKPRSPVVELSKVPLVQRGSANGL

Inhibition of aptamer binding, inactive:
COC(=O)c1ccccc1NC(=O)CCS(=O)(=O)c1ccc(Br)s1 -0.55%, COc1ccccc1CNS(=O)(=O)c1ccc2[nH]cc(C(=O)O)c(=O)c2c1 53.4%, CC1CCN(C(=O)c2[nH]cnc2C(=O)Nc2cccc(Cl)c2)CC1 -9.82%, C=C(C)C(=O)Nc1cccc(C2=NOC3(C2)C[C@@H](C(N)=O)N(C(=O)C(=C)C)C3)c1 (stereo partly drawn) 60.3%, C=C(C)C(=O)Nc1cccc(C2=NOC3(C2)C[C@@H](C(N)=O)N(C(=O)/C=C/C=C/C)C3)c1 (stereo partly drawn) 84.2%, O=C(Nc1cccc(-c2ccc(N3CCOCC3)nn2)c1)c1ccccc1 -0.34%, O=C(O)C1C2C=CC(CC2)C1C(=O)O (stereo not drawn) -2.57%, CNC(=O)c1[nH]cnc1C(=O)Nc1cccc(Cl)c1 -2.13%, C=C(C)C(=O)Nc1cccc(C2=NOC3(C2)C[C@@H](C(N)=O)N(C(=O)/C=C/CC)C3)c1 (stereo partly drawn) 60.9%, Cn1c(=O)c(C(=O)NNC(=O)c2cccc(Cl)c2)c(O)c2ccccc21 85.8%, CCNc1nc(NCC)n2c(SCC(=O)Nc3ccc(C)c(C)c3)nnc2n1 24.3%, COc1ccc(N2CCN(C(CNS(=O)(=O)c3ccccc3)c3ccccc3)CC2)cc1 (stereo not drawn) 3.82%, O=C(CCS(=O)(=O)c1ccc(Br)cc1)NCc1ccco1 72.6%

— PubChem BioAssay AID504500 (NMMLSC, 2011)
